Assay [1] can be described thus: small molecules captured by biotinylated probe aFSTL3 – biochemical, small-molecule microarray, fluorescence 635/667, stem cell growth factor project, primary screen (AID 1064).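 Note: measures binding of the biotinylated anti-FSTL3 antibody to printed compounds.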 To be noted: higher = more signal.
Assay [2] in a line: binders from COS7 lysate, DM2A8 probe, primary screen, torsin A project, cell lysate, small-molecule microarray, fluorescence 635/667 (AID 1065). To be noted: higher = more signal, COS7 lysate expressing mutant human TOR1A.
Assay [3] in a line: small molecules captured by biotinylated probe aFGF2 – biochemical, small-molecule microarray, fluorescence 635/667, stem cell growth factor project, primary screen (AID 1067).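 Note: measures binding of biotinylated aFGF2 protein to printed compounds on slides; z-score merges feature fluorescence and signal-to-noise across triplicate slides.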 As to conditions: higher = more signal.
Assay [4] in a line: small molecules captured by biotinylated probe aFGF10 – biochemical, small-molecule microarray, fluorescence 635/667, stem cell growth factor project, primary screen (AID 1071).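 Note: score merges 667 nm spot intensity and signal to noise from triplicate slides.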 To be noted: higher = more signal.
Assay [5] has as its target Neurogenic locus notch homolog protein 2 (Homo sapiens) (UniProt Q04721). Kind of assay: small molecules binding Notch2 protein – biochemical, small-molecule microarray, 635 nm fluorescence, stem cell growth factors, primary screen (AID 1073). To be noted: higher = more signal.
In assay [6] the target is Pro-neuregulin-1, membrane-bound isoform (Homo sapiens) (UniProt Q02297). Kind of assay: small molecules binding neuregulin-1 protein – biochemical, small-molecule microarray, fluorescence 635/667, psychiatric disease protein project, primary screen (AID 1075).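 Note: score combines 667 nm spot fluorescence with signal to noise.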 To be noted: NRG1 binding, 635 nm fluorescence, higher = more signal.
In assay [7] the test system is Neuregulin-1 EGF-like domain. Nature of the assay: small molecules binding NRG1 EGF domain – biochemical, small-molecule microarray, 635 nm fluorescence, primary screen (AID 1081).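 Note: binding of the protein to compounds printed on small-molecule microarray slides.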 As to conditions: higher = more signal.
Assay [8] in a line: FRG1 expression reporter modulators in myotubes – cell-based, C2C12 myotubes, firefly/Renilla luciferase, luminescence, FRG1 inhibition for FSHD, primary screen (AID 1084). As to conditions: FRG1 promoter luciferase, higher = more signal, called active from +8 up or from −8 down.
The nature of assay [9]: small molecules captured by biotinylated probe aFST – biochemical, small-molecule microarray, fluorescence 635/667, stem cell growth factor project, primary screen (AID 1086).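 Note: score merges 667 nm fluorescence with signal-to-noise of each printed compound spot.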 As to conditions: higher = more signal.
Assay [10] can be described thus: binders of probe aHhip on microarray, primary screen, stem cell growth factor project, biochemical, small-molecule microarray, fluorescence 635/667 (AID 1087).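 Note: score merges spot fluorescence at 667nm with spot signal to noise ratio.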 To be noted: higher = more signal.
Assay [11] relates to PRMT1 (protein arginine N-methyltransferase 1). Nature of the assay: small molecules binding arginine methyltransferase PRMT1 – biochemical, small-molecule microarray, 635 nm fluorescence, primary screen (AID 1088).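 Note: binding of Prmt1 protein to compounds spotted on small-molecule microarray slides.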 To be noted: higher = more signal.
The nature of assay [12]: growth effects on S. cerevisiae YJM789 – YJM789 clinical isolate, OD600, 24 h, basal, primary screen (AID 1089).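 Note: growth of clinical yeast isolate S. cerevisiae YJM 789 seeded 1000 cells per well; test concentration not given here.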 As to conditions: higher = more signal, called active from +8 up or from −8 down.
Assay [13] in a line: S. pombe growth modifiers, basal conditions – strain 972, OD600, 24 h, no modulator, primary screen (AID 1090).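 Note: basal condition with compound alone and no growth modifier present; test concentration not given here.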 As to conditions: S. pombe 972 growth, higher = more signal, called active from +8 up or from −8 down.
Assay [14] is described as follows: budding yeast growth modifiers under rapamycin – strain BY4716, OD600, 96 h, primary screen (AID 1091). Note: test concentration not given here. As to conditions: S. cerevisiae BY4716 + rapamycin, higher = more signal, called active from +8 up or from −8 down.
For assay [15], the target named is Torsin-1A-interacting protein 2 (Homo sapiens) (UniProt Q8NFQ8). Kind of assay: small molecules binding lysate-expressed LULL1 – cell lysate, human LULL1 lysate, 635/667 nm fluorescence, primary screen (AID 1092).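 Note: probe is lysate of COS7 cells overexpressing human LULL1; score merges per-feature 667 nm fluorescence with signal-to-noise.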 As to conditions: small-molecule microarray, hLULL1 lysate binding, 635 nm fluorescence; higher = more signal.
The nature of assay [16]: optical density change of DRC41 E. coli – strain DRC41, OD650, 24 h, E. coli filamentation project, primary screen (AID 1093).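 Note: MC1000 strain lacking acrAB efflux and sulA so SOS filamentation is blocked; test concentration not given here.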 As to conditions: E. coli DRC41 growth, higher = more signal, called active from +8 up or from −8 down.
Assay [17] is described as follows: probe aLefty2 binding to arrayed compounds – biochemical, biotinylated probe, 635/667 nm fluorescence, primary screen (AID 1094).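 Note: score merges spot fluorescence near 667 nm with spot signal-to-noise ratio.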 To be noted: small-molecule microarray, higher = more signal.
The subject of assay [18] is Noggin (protein binding on small-molecule microarray). Kind of assay: small molecules binding Noggin protein – biochemical, 635/667 nm fluorescence, primary screen (AID 1095).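 Note: score merges 667 nm feature fluorescence with signal to noise over triplicate slides.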 As to conditions: 635 nm fluorescence, higher = more signal.
Assay [19] has as its target Neurogenic locus notch homolog protein 3 (Homo sapiens) (UniProt Q9UM47). Kind of assay: small molecules binding NOTCH3 protein – biochemical, 635/667 nm fluorescence, primary screen (AID 1096). As to conditions: small-molecule microarray, 635 nm fluorescence, higher = more signal.
The nature of assay [20]: probe aEGFR binding to arrayed compounds – biochemical, biotinylated probe, 635/667 nm fluorescence, primary screen (AID 1097).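 Note: probe is a biotinylated anti-EGFR antibody binding compounds printed on slides; score combines fluorescence near 667 nm and signal to noise of each spot.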 As to conditions: small-molecule microarray, higher = more signal.

Among the data in PubChem BioAssay are composite z-score and z-score values, retold here.

Calls of active or inactive are those of the source.

Torsin-1A-interacting protein 2 (Homo sapiens), sequence (Q8NFQ8 whole entry, looked up): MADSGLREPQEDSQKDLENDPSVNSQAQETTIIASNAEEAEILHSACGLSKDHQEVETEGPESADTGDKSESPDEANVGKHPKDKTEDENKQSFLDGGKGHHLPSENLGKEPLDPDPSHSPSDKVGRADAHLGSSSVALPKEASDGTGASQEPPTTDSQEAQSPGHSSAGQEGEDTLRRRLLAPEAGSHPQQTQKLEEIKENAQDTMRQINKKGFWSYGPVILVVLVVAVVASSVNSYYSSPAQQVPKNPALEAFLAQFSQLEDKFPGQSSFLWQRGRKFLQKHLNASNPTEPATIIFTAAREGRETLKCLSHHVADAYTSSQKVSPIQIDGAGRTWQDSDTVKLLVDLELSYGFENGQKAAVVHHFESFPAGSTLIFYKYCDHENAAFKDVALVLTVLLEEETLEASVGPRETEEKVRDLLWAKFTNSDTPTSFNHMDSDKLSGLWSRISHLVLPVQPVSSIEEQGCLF
Neurogenic locus notch homolog protein 2 (Homo sapiens), sequence (Q04721 whole entry, looked up, canonical isoform): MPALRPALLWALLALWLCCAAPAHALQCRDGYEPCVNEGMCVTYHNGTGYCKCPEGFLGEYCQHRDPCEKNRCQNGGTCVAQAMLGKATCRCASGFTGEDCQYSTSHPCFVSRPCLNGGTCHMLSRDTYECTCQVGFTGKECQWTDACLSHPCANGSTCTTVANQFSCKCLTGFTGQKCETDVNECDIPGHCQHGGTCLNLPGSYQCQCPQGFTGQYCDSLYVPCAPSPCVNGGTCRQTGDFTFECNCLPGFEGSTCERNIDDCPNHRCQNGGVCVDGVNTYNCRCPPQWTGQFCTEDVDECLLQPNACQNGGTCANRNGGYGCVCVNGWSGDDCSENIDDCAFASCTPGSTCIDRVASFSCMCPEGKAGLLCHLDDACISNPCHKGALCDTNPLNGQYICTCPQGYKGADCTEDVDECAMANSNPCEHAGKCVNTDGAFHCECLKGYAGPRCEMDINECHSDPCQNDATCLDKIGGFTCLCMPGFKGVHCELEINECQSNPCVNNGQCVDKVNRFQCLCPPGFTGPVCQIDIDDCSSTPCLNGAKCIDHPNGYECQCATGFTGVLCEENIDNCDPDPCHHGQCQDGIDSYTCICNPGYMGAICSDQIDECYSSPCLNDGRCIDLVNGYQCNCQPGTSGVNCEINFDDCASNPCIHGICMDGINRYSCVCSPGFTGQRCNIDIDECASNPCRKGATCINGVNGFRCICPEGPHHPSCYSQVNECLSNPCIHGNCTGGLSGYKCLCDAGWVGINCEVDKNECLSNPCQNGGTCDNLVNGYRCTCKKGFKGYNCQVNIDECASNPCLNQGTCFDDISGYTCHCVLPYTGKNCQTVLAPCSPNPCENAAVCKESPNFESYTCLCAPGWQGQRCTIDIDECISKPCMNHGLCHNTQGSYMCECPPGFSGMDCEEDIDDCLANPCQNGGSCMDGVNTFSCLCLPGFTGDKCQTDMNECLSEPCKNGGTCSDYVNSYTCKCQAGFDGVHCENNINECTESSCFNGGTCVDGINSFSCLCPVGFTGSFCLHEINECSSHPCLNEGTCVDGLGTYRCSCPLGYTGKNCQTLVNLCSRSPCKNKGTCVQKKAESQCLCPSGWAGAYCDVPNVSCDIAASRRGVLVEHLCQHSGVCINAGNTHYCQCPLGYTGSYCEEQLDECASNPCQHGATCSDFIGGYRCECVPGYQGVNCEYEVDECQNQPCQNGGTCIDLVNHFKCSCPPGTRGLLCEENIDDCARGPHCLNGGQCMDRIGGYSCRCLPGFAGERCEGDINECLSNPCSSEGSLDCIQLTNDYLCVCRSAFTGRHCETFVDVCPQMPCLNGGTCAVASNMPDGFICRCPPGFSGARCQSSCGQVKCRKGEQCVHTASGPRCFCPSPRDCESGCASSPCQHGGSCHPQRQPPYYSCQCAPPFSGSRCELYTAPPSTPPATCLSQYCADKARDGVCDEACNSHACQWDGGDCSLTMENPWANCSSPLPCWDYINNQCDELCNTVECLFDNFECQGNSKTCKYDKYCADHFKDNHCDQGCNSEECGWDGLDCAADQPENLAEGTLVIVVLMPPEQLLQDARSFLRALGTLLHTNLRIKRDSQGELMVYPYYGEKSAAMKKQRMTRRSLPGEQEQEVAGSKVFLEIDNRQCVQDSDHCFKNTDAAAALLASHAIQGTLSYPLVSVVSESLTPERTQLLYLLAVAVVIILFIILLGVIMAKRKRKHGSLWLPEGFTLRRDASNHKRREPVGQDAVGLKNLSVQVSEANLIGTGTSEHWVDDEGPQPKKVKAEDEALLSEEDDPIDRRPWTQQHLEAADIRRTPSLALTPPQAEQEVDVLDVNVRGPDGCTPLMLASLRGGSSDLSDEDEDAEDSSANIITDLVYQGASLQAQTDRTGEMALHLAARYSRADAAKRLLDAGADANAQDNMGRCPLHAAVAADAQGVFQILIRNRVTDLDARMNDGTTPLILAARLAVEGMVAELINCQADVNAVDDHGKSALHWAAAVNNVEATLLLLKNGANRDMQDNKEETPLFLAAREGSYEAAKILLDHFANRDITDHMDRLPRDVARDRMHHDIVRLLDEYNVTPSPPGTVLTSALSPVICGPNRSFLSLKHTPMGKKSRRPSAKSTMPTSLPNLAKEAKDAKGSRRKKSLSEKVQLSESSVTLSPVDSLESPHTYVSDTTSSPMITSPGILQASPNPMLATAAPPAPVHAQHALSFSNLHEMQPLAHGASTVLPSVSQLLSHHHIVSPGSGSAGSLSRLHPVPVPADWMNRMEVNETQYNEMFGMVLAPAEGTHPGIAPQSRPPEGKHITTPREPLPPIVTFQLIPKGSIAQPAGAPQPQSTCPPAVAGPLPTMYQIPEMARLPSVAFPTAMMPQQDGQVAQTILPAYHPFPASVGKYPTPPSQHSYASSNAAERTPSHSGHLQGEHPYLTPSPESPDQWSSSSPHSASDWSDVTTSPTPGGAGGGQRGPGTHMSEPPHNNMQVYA
Pro-neuregulin-1, membrane-bound isoform (Homo sapiens), sequence (Q02297 whole entry, looked up, the tested form may be a part, canonical isoform): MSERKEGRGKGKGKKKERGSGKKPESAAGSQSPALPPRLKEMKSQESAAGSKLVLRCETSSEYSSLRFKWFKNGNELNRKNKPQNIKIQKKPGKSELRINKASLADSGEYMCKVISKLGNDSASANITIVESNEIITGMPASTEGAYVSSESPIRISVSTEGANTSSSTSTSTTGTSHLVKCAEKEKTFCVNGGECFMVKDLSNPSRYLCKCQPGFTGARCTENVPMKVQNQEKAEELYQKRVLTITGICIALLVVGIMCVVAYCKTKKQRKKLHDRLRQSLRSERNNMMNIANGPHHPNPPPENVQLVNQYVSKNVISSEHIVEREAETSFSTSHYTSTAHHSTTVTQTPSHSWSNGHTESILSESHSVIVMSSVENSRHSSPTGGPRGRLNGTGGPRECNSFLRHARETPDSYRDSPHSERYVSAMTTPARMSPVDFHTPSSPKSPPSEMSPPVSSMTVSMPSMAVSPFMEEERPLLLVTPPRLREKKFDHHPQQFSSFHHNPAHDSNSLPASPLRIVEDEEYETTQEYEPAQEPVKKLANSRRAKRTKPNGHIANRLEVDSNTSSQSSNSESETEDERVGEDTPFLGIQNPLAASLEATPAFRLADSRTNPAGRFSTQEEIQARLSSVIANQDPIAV

Take `COCCOC(=O)N1C(=O)[C@@]2(c3cc(C#CC4(O)CCCCCC4)ccc31)[C@H](c1ccc(OCCO)cc1)N1[C@H](c3ccccc3)[C@H](c3ccccc3)OC(=O)[C@H]1[C@@H]2C(=O)N1CCN(c2ncccn2)CC1`: the composite z-score in assay [1] is -0.407; in assay [2] it was 0.485; in [3] it was -0.0242; in assay [4], 0.612; in assay [5], 1.03; in assay [6], 1.09. Further, the composite z-score in assay [7] was 0.966; in assay [9], 0.557; in [10], -0.0645; in assay [11] it was 1.56; in assay [15] it was 2.69; in [17], -0.136. The composite z-score in assay [18] was 1.67; in assay [19], 1.08; in assay [20], -0.108. The z-score in assay [8] is -0.254 (inactive); in [12] it was 2.64 (inactive); in assay [13], 2.26 (inactive); in assay [14], 6.24 (inactive); in assay [16], 0.0846 (inactive).
As to `CN(C)CCCCCCNC(=O)[C@H]1C[C@H]2C(=O)N[C@@H](CCCCN)C(=O)N2[C@H]1c1cccc(OCCO)c1`, the composite z-score in assay [1] was 3.62; in assay [2], 2.48; in assay [3], 0.898; in assay [4], 1.15; in [5], 1.65; in [6] it was 2.67. Also, the composite z-score in assay [7] stood at 1.55; in assay [9], 3.58; in assay [10], 3.28; in assay [11], 1.56; in [15] it was 4.65; in assay [17], 1.76. Moreover, the composite z-score was found to be 2.06 in [18], 1.01 in assay [19] and 1.12 in assay [20]. Further, the z-score was 3.88 (inactive) in assay [8]; -0.871 (inactive) in [12]; -9.2 (active) in assay [13]; -0.622 (inactive) in assay [14]; -0.15 (inactive) in assay [16].
Turning to `CC(C)=CCCC(C)=CC(O)C1C=CC2C(=O)N(C)C(=O)C2N1Nc1ccccc1` (stereo not given), the composite z-score amounted to 0.0019 in [1]; 0.708 in assay [2]; 0.231 in assay [3]; 0.942 in assay [4]; 1.6 in assay [5]; 1.72 in assay [6]. Further, the composite z-score in [7] is 1.2; in assay [9] it was 1.24; in [10] it was -0.159; in assay [11] it was 1.55; in assay [15], 3.29; in [17] it was 0.245. In addition, the composite z-score in assay [18] was determined as 0.411; in assay [19] it was 1.03; in [20], 0.167. For the same compound, the z-score is -1.04 (inactive) in assay [8]; -0.193 (inactive) in assay [12]; -1.26 (inactive) in [13]; 2.76 (inactive) in [14]; -0.339 (inactive) in [16].
On to `CCCCCCc1nc(-c2ccc(OC)nc2)cc2c1[Si](C(C)C)(C(C)C)O[C@H]2c1ccccc1`, for which the composite z-score in assay [1] is -0.16; in assay [2], -0.0924; in assay [3], 0.0131; in assay [4] it was 0.0809; in [5] it was 0.144; in assay [6] it was -0.384. Also, the composite z-score in assay [7] is -0.821; in assay [9] it was -0.546; in assay [10], -0.146; in assay [11] it was 0.608; in assay [15], -0.4; in [17], -0.203. The composite z-score in [18] is 0.75; in [19], 0.783; in assay [20], -0.0674. Also, the z-score in assay [8] is -0.566 (inactive); in assay [12], 0.493 (inactive); in assay [13], 0.993 (inactive); in assay [14], -0.226 (inactive); in assay [16] it was -0.995 (inactive).
With `O=C1OCCC/C=C\[C@H]2OC34C=CCN(Cc5ccccc5)C(=O)[C@H]3N(CCCO)C(=O)[C@@H]4C12` (stereo not given in full), the composite z-score is 0.985 in assay [1]; 2.29 in assay [2]; -0.145 in assay [3]; -0.458 in [4]; -1.15 in [5]; 0.822 in [6]. Besides, the composite z-score in assay [7] is 0.703; in assay [9], -0.572; in [10], -0.0994; in assay [11], -0.523; in [15] it was 1.83; in [17], -0.126. Further, the composite z-score in assay [18] is -1.75; in [19], -0.386; in assay [20], -0.246. Besides, the z-score in assay [8] is 0.308 (inactive); in [12], 0.769 (inactive); in [13], -0.0304 (inactive); in assay [14], 0.972 (inactive); in assay [16], 0.872 (inactive).
